Reference: PubChem BioAssay (EPA / NIEHS)
Inconclusive results are not listed. Some compounds were tested as several samples or in several runs, with calls that do not always agree. The source made the active and inactive calls. Rule for the calls: active = hit-call score of the fitted dose curve at least 0.9, where 1 is the maximum; inconclusive = response in the unintended direction; inactive = score below 0.9.

These compounds were tested on Cytochrome P450 2B6 (Homo sapiens) (UniProt P20813) (assay: CLD_CYP2B6_48hr: CellzDirect (CLD) Gene Expression Assay for xenobiotic metabolism (CYP2B6) at 48 hours (AID 2283699);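 note: actives raise transcript level above DMSO so potency reflects induction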).
Method: CLD_48hr is a cell-based, multiplexed-readout assay that uses hepatocyte, a human liver primary cell, with measurements taken at 48 hours after chemical dosing in a 96-well plate.CLD_CYP2B6_48hr is one of 16 assay component(s) measured or calculated from the CLD_48hr assay. It is designed to make measurements of mRNA induction, a form of inducible reporter, as detected with chemiluminescence signals by Quantitative Nuclease Protection Assay (qNPA) technology.Data from the assay component CLD_CYP2B6_48hr was analyzed at the endpoint, CLD_CYP2B6_48hr, in the positive analysis fitting direction relative to DMSO as the negative control and baseline of activity. Using a type of inducible reporter, gain-of-signal activity can be used to understand changes in the reporter gene as they relate to the gene CYP2B6. Furthermore, this assay endpoint can be referred to as a primary readout. To generalize the intended target to other relatable targets, this assay endpoint is annotated to the cyp intended target family, where subfamily is xenobiotic metabolism.
Human hepatocyte cultures were treated daily for two consecutive days with fresh dosing solutions containing appropriate concentrations of the 320 ToxCast chemicals (chemical identities were blinded to CellzDirect and other ToxCast collaborators), vehicle control (0.2% DMSO), and positive control inducers as summarized in Table 1. Due to the large number of treatment groups and chemicals examined, the ToxCast chemicals were divided into two groups (spanning two independent cultures of hepatocytes from separate donor preparations (Hu778: ToxCast plates 1 and 2; Hu776: ToxCast plates 3 and 4). Each preparation of human hepatocyte cultures was treated with respective vehicle control, medium only control, set of six positive controls/reference chemicals for the five hepatic receptor pathways, and a subset of eight of the ToxCast chemicals (indoxacarb, pyrithiobac-sodium, norflurazon, cyhalofop-butyl, methomyl, thiram, acetochlor, and propiconazole). These replicate data, coupled with internal replicates designed within the blinded ToxCast chemical library, provided additional data to evaluate interindividual differences between hepatocyte preparations and their potential impact on chemical profiles.Cell morphology and integrity were evaluated using phase-contrast microscopy as an indicator of hepatocyte cell health (Tyson & Green, 1987). Cultures for each treatment group (i.e., media, vehicle [0.2% DMSO], positive control inducers [multiple concentrations], and the ToxCast chemicals [multiple concentrations]) were observed and cell morphology was assessed relative to vehicle control cultures at each harvest time point (0, 6, 24, or 48 h). […] Images were evaluated at the conclusion of the study to assess changes in cell integrity and account for the effects of chemical exposure on uncharacteristic changes in concentration-dependent gene expression profiles. The results from these determinations of apparent cytotoxicity were annotated (yes/no) alongside the corresponding qNPA data for reference.At the conclusion of each treatment period, hepatocyte cultures (96-well) were washed with 1 volume of HBSS, lysed by addition of 25 ul ArrayPlate lysis buffer (HTG, Tucson, AZ), and 70 ul/well of Denaturation Oil, denatured by incubation at 95C for 10 min, and frozen at approximately -70C until analysis by nuclease protection assay (qNPA) (Roberts et al., 2007). For qNPA analysis, cell lysates were thawed at 50C for approximately 30 min, qNPA probes were added, and samples were incubated at 95C for 10 min to begin the detection process by denaturing the target RNA, dissociating the duplexes and secondary structure hybridization. At the conclusion of the hybridization period, S1 nuclease reagent was added to each sample to digest all nonprotected nucleotides at 50C for 60-90 min. […]

SMILES	AC50	outcome
N#CC(CCc1ccc(Cl)cc1)(Cn1cncn1)c1ccccc1 (stereo not given)	0.434 µM (active)	–
O=C(Nc1ccccc1)Nc1ccnc(Cl)c1	6.77 µM (active)	–
C=CCC1=C(C)C(OC(=O)C2C(C=C(C)C)C2(C)C)CC1=O (stereo not given)	12.8 µM (active)	–
CCc1nn(C)c(C(=O)NCc2ccc(C(C)(C)C)cc2)c1Cl	37.3 µM (active)	–
O=C(O)COc1nc(Cl)c(Cl)cc1Cl	–	inactive
Cc1cc(Cl)ccc1OCC(=O)O	–	inactive
COC(=O)C(C)Oc1ccc(Oc2ccc(Cl)cc2Cl)cc1 (stereo not given)	20 µM (active)	inactive
CC(C)(C)c1ccc(CSc2cnn(C(C)(C)C)c(=O)c2Cl)cc1	–	inactive
C=CCC1=C(C)[C@@H](OC(=O)[C@@H]2[C@@H](C=C(C)C)C2(C)C)CC1=O	4.38 µM (active)	–
Oc1ccccc1-c1ccccc1	8.64 µM (active)	–
C#CCOS(=O)OC1CCCCC1Oc1ccc(C(C)(C)C)cc1 (stereo not given)	2 µM (active)	–
COC(=O)c1ccccc1C(=O)OC	–	inactive
Fc1ccc(Oc2ccnc3cc(Cl)cc(Cl)c23)cc1	–	inactive
COc1ccc(C(c2ccc(OC)cc2)C(Cl)(Cl)Cl)cc1	6.44 µM (active)	–
N#Cc1nn(-c2c(Cl)cc(C(F)(F)F)cc2Cl)c(N)c1S(=O)C(F)(F)F (stereo not given)	1.9 µM (active)	–
CC(C)C1(C)N=C(c2nc3ccccc3cc2C(=O)O)NC1=O (stereo not given)	0.000357 µM (active)	–
CCOC(=O)CC(SP(=S)(OC)OC)C(=O)OCC (stereo not given)	–	inactive
CCOc1cc(Oc2ccc(C(F)(F)F)cc2Cl)ccc1[N+](=O)[O-]	1.83 µM (active)	–
COc1cnc(OC)n2nc(NS(=O)(=O)c3c(OCC(F)F)cccc3C(F)(F)F)nc12	–	inactive
CCCCC(CC)COC(=O)c1ccccc1C(=O)OCC(CC)CCCC (stereo not given)	–	inactive

SMILES	AC50	outcome
O=C(O)c1nc(Cl)ccc1Cl	4.4 µM (active)	–
COC(=O)C=C(C)OP(=O)(OC)OC	0.0004 µM (active)	–
CC1COC(Cn2cncn2)(c2ccc(Oc3ccc(Cl)cc3)cc2Cl)O1 (stereo not given)	–	inactive
CCCCNC(=O)OCC#CI	–	inactive
CCON=C(CC)C1=C(O)CC(c2c(C)cc(C)cc2C)CC1=O (stereo not given)	–	inactive
CC(Oc1ccc(Cl)cc1Cl)C(=O)O (stereo not given)	–	inactive
CNC(=O)ON=CC(C)(C)SC	–	inactive
CCOC(=O)C(Cl)Cc1cc(-n2nc(C)n(C(F)F)c2=O)c(F)cc1Cl (stereo not given)	20 µM (active)	–
CN(C)C(=S)SSC(=S)N(C)C	–	inactive
CCOP(=S)(OCC)SCn1c(=O)oc2cc(Cl)ccc21	1.06 µM (active)	–
COc1nc(C)nc(NC(=O)NS(=O)(=O)c2ccccc2Cl)n1	–	inactive
COC(=O)N(OC)c1ccccc1COc1ccn(-c2ccc(Cl)cc2)n1	–	inactive
CCNc1nc(Cl)nc(NCC)n1	6.18 µM (active)	–
CC1=C(C(=O)Nc2ccccc2)SCCO1	20 µM (active)	–
COc1nc(NC(C)C)nc(NC(C)C)n1	5.98 µM (active)	–
CON(C)C(=O)Nc1ccc(Cl)c(Cl)c1	1.31 µM (active)	–
COP(=S)(OC)Oc1nc(Cl)c(Cl)cc1Cl	7.69 µM (active)	–
CCCC1COC(Cn2cncn2)(c2ccc(Cl)cc2Cl)O1 (stereo not given)	1.89 µM (active)	–
C=CC1(C)OC(=O)N(c2cc(Cl)cc(Cl)c2)C1=O (stereo not given)	–	inactive
